LDHA inh: LDHA (human) enzyme inhibition; P00338; purified LDHA, NADH/diaphorase-resazurin fluorescence; active compounds read low; activity change, % (values are at about 110 or 230 µM); 0.15% of 480,000 active; AID 1347041; in the data active means activity change below about -30%; inconclusive means mostly about -25% to -30%;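 further: plate controls were DMSO wells for no effect and wells without enzyme for full effect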
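Enzyme activity of human lactate dehydrogenase 5 (2 nM; 0.06 mM NADH, 0.2 mM pyruvate, 5 min, RT) is measured via a resazurin/diaphorase fluorescence readout of residual NADH.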
p53 reactivator: mutant p53 re-activation in reporter cells; H1299 p53-A138V BP100-luciferase reporter, luminescence, 24 h; Potency, µM (highest dose often 92.2 µM), for inactives: at the top dose activity change, positive = activation, most hits filed as activators; 0.063% of 320,000 active; AID 504706; further: potency means the concentration at half of the fitted maximal effect; % of control where 0% means no effect; nearly all actives have a fitted effect of over 45% in size
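H1299 (p53-null), stable ts p53-A138V + BP100-Luc; 1000 cells/well, Opti-MEM/10% FBS; cpd 4 pt, 1:5; 24 h, 37 deg C, 5% CO2; detection reagent 10 min RT; luminescence.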
GLP-1R agonist: GLP-1 receptor (human) agonism. P43220. Potency, µM (top dose mostly 45.6 µM), without a hit: top-dose activation, usual class: activators. 0.007% of 380,000 active. HEK293 GLP-1R CRE-luciferase, luminescence, 4-6 h; cells express a hypersensitive GLP-1R form. AID 624172; further: potency means the concentration at half of the fitted maximal effect; % of control where 0% means no effect
Target sequence (P43220 whole entry, looked up): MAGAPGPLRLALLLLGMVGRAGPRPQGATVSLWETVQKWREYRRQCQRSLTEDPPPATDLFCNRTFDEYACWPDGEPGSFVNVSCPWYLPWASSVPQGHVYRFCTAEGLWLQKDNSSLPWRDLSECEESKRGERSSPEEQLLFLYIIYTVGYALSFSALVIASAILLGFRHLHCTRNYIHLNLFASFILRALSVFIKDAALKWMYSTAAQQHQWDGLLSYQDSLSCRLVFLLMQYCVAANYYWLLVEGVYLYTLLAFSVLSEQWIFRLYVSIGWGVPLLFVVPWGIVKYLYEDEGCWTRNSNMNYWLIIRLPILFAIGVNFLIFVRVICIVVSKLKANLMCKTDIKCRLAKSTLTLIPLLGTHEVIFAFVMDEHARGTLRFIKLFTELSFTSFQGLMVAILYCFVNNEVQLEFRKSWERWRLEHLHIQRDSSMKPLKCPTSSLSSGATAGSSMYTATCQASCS
HEK293 tox: cytotoxicity counter-screen for GLP-1 receptor inverse agonists | HEK293 cAMP-luciferase reporter cells, luminescence, 24 h | Potency, µM (doses to about 38.3 µM), inactives show at the top dose activity change, negative = inhibition, hits mostly inhibitors | 0.13% of 410,000 active;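 further: loss of luciferase light is scored as toxicity; potency means the concentration at half of the fitted maximal effect; on the % scale 0 is the no-effect control and ±100 the full control effect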
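Here, cytotoxicity is scored as loss of luminescence. The MLSMR collection was tested on cells seeded in medium containing 10% Nu serum, with a 24 hr compound exposure preceded by 12 hours of culture.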
GLP-1R inv ag: GLP-1 receptor (human) inverse agonism; HEK293 GLP-1R CRE-luciferase, luminescence, 24 h; GLP-1R form is constitutively active; 1.6% of 410,000 active; P43220; Potency, µM (titrated, usually from 38.3 µM), inactives show at the highest dose activity change, negative = inhibition, hits mostly inhibitors; further: potency means the concentration at half of the fitted maximal effect; on the % scale 0 is the no-effect control and ±100 the full control effect; nearly all actives have a fitted effect of over 55% in size
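qHTS in 1536-well format: reporter HEK293 cells expressing constitutive GLP-1R activity in DMEM + 10% Nu serum, 24 hr with compounds at 37 deg C, luminescence read after 12 min with detection reagent.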
ClpP mod: qHTS Assay for Activators of ClpP; 1.9% of 340,000 active; purified B. subtilis ClpP, FRET peptide cleavage, 20 min; Potency, µM (doses to about 57.5 µM), for the others: top-dose activity change, negative = active; ATP-dependent Clp protease proteolytic subunit (Bacillus subtilis (strain 168)), P80244; AID 651965, 2013; active means well fitted falling curve with a large enough effect; inconclusive means small, poorly fitted or top-dose-only effect; inactive means no such curve, though single readings can be large or run the other way; further: potency means the concentration at half of the fitted maximal effect; the source files actives as falling curves though it sought activators and does not explain the sign; nearly all actives have a fitted effect of over 65% in size
Target sequence (P80244 whole entry, looked up): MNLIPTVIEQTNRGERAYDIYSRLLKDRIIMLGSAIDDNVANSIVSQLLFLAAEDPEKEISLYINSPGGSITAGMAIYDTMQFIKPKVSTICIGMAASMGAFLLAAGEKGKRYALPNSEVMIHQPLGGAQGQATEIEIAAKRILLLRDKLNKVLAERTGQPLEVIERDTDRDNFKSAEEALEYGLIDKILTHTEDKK
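FRET quenching reversal measured ClpP activation: 10 microg/mL B. subtilis ClpP at pH 8 with the FRET-FV decapeptide, read at 430 nm after 320 nm excitation. The 20-min minus 0-min signal was scaled between DMSO/no-enzyme wells and ADEP (5.8 microM final).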
* marks the source's active call; other numbers are inactive results; ? = inconclusive; . = no result given; ! = repeats disagree; [ ] = dose if it differs, or a comment. Hits are enriched below; roughly 2.9% of the tested compounds scored in any of these assays. Unless noted, the call rests on the fitted dose curve; in most records, active means well fitted curve in the direction sought with a large enough effect; inconclusive means small, poorly fitted or top-dose-only effect, or another doubt; inactive means no such curve, though single readings can be large; an effect the other way counts as inactive or inconclusive.

SMILES | LDHA inh | p53 reactivator | GLP-1R agonist | HEK293 tox | GLP-1R inv ag | ClpP mod
CC(C)(C)n1nnnc1C(c1cccs1)N1CCCc2ccccc21 (configuration not stated) | -1.9 | . | -10.5% | 1.7% | 11.2µM* | -1.3%
Cc1onc(-c2ccccc2)c1C(=O)Nc1nnc(-c2ccncc2)s1 | -12.0 | 5.2% | 0.7% | 9.2% | 8.7% | 31.6µM*
CN(Cc1ccccc1)c1nc2c(c(=O)[nH]c(=O)n2C)n1Cc1ccccc1 | -5.5 | -16.8% | 11.6% | 0.2% | 0.0% | 1.4%
CN(C)CCCC1(O)c2ccccc2CCc2ccccc21 | -5.5 | -4.1% | 1.1% | -0.7% | ? | .
COCCOc1ccc(C(F)(F)F)cc1NC(=O)c1ccccc1F | -4.8 | 6.5% | 2.0% | -8.4% | 6.4% | 25.1µM*
CCOc1ccc2[nH]c(=O)c(CN(Cc3ccco3)C(=O)c3cccc(F)c3)cc2c1 | -5.5 | 5.4% | 9.4% | 8.0% | 17.2% | 31.6µM*
O=C(NCCCN1CCOCC1)c1c(-c2ccccc2)sc2ccccc12 | 4.3 | -6.3% | 0.4% | 3.7% | 16.0% | -0.5%
Cc1cc(Sc2nnc(N)s2)c2ccccc2n1 | -10.6 | -13.7% | -5.2% | -29.0% | ? | 0.7%
COc1ccc(C(=O)c2c(-c3ccc(OC)cc3)oc3ccc(-c4ccc(OC)nc4)cc23)cc1 | -4.0 | . | 7.1% | 2.8% | 19.2% | 15.8µM*
Cc1cccc(Sc2c(C=O)c3ccccc3n2C)c1 | -2.3 | -5.0% | 0.4% | -26.7% | 2.82µM* | -0.9%
CC(=O)N1N=C(c2ccc(C(C)(C)C)cc2)OC1(C)C | 1.2 | 14.6% | 16.2% | -4.7% | ? | 31.6µM*
COc1cc(-c2nnc(SCC(=O)N3CCOCC3)o2)cc(OC)c1OC | -6.2 | -0.7% | 5.1% | -5.5% | 58.1% | -1.1%
CCOc1cc2[nH]c(=O)n(Cc3ccccc3)c(=O)c2cc1OCC | 0.0 | 2.1% | -5.8% | -15.1% | -0.4% | 12.6µM*
O=S(=O)(c1cnc[nH]1)N1CCN(c2ccccc2)CC1 | -6.5 | 1.9% | -4.1% | 14.2% | 5.5% | -2.1%
CCc1ccc(-c2csc(-c3c[nH]c4ccccc34)n2)cc1 | -3.8 | 20µM* | -8.5% | -11.5% | 4.5% | ?
CCOc1ccc2c(=O)c(Oc3ccccc3OCC)coc2c1 | 0.5 | 20.8% | 10.7% | 9.1% | -3.6% | -4.9%
CC(C)(C)OC(=O)N1CCC(c2c(C(=O)Nc3ccc4c(c3)OCCO4)cnn2-c2ccc(F)cc2F)CC1 | 4.0 | . | . | -10.1% | ? | -4.2%
COc1cccc(C(=O)NC(=S)Nc2ccc(N(C)C)cc2)c1 | -0.6 | ? | 10.7% | ? | ? | 5.2%
O=C(Cc1cccc(NC(=O)C2CCCN(C(=O)C3CC3)C2)c1)Nc1ccc(C(=O)N2CCCCC2)cc1 (configuration not stated) | -3.0 | . | 4.3% | 1.3% | 14.0% | 1.4%
CN(c1ccccc1)C(CNS(=O)(=O)c1ccccc1)c1ccccc1 (configuration not stated) | -2.2 | . | . | 7.7% | ? | 0.2%
Cc1nc2cc(NC(C)c3nc(C(C)(C)C)no3)ccc2o1 (configuration not stated) | 2.1 | . | . | . | . | .
Cc1ccc(C)c(N2CCN(CCCNC(=O)Cn3cccc3C(=O)c3ccccc3)CC2)c1 | -2.2 | 29.4% | -1.6% | 2.9% | 5.01µM* | 0.9%
Cc1ccn2c(c1)nc(=S)n2C(=O)c1ccccc1 | -0.9 | . | -11.7% | -18.5% | 2.51µM* | -5.7%
O=C(CSc1nc2ccccc2o1)N1N=C(c2cccs2)CC1c1ccc(F)cc1 (configuration not stated) | -2.0 | 1.1% | -3.7% | 0.9% | -4.2% | 31.6µM*
COc1ccc(-c2ccnc(SCC(=O)Nc3ccccn3)n2)cc1 | -4.1 | -2.4% | 22.0% | -2.8% | 19.7% | 35.5µM*
SMILES | LDHA inh | p53 reactivator | GLP-1R agonist | HEK293 tox | GLP-1R inv ag | ClpP mod
CC(C)(C)C(=O)CSc1ncnc2c1cnn2Cc1ccccc1 | 0.0 | 1.4% | 21.3% | 0.8% | 3.55µM* | .
O=[N+]([O-])c1cc(S(=O)(=O)C(F)(F)F)ccc1N1CCN(c2ccccc2)CC1 | -0.6 | 8.9% | ? | -24.7% | 5.01µM* | -0.9%
COC(=O)c1c(N)c(C#N)c2n1CCCCC2 | 0.6 | 0.7% | 1.3% | 1.5% | 0.1% | 0.7%
CCCCNCCOCCOc1ccc(Cl)cc1Br | -18.2 | -12.4% | 1.1% | -19.6% | -6.2% | -0.9%
CCCCNC(=O)c1ccc2[nH]c(C)c(C)c2c1 | -0.2 | . | . | . | . | .
CC1CCCN(c2nc(-c3cccnc3)nc3scc(-c4ccccc4)c23)C1 (configuration not stated) | 3.7 | 4.5% | -1.1% | -8.5%[1.53 µM] | ? | 14.1µM*
CCOC(=O)c1c(NC(=O)CSc2nnc(-c3c[nH]c4ccccc34)n2C)sc2c1CCCC2 | -2.2 | -0.9% | -4.3% | -6.0% | 3.1% | -3.7%
CCOC(=O)Nc1ccc(=O)n(Cc2c(Cl)cccc2Cl)c1 | 0.0 | -3.2% | 3.7% | 4.5% | 0.0% | 28.2µM*
NS(=O)(=O)c1cccc(NC(=S)NCc2ccccc2)c1 | -2.1 | 0.9% | 6.5% | -5.8% | 0.4% | .
CC1CC(C)(C)N(C(=O)CN2C(=O)c3ccccc3C2=O)c2ccccc21 (configuration not stated) | -5.6 | -5.1% | 10.4% | -9.4% | ? | 1.3%
CN1CCC(OC(=O)c2ccco2)CC1 | -0.4 | 5.8% | 4.1% | -9.8%[0.307 µM] | -3.6%[0.307 µM] | 0.7%
O=[N+]([O-])c1ccc2[nH]cc(S(=O)(=O)N3CCN(c4cccc(Cl)c4)CC3)c2c1 | -5.8 | 1.4% | -1.7% | -27.1% | ? | -1.3%
O=C(N/N=C/c1ccc(Cl)cc1)c1cc2c(s1)-c1ccccc1CC2 | -4.6 | -8.9% | -12.3% | -31.1% | ? | 28.2µM*
COc1ccc(CC(=O)OC(C)C(=O)NCc2ccc3c(c2)OCO3)cc1OC (configuration not stated) | -6.7 | -1.3% | 11.6% | -2.7% | 11.1% | -0.9%
CCC12OC(=N)C(C#N)(C1C)C(C#N)(C#N)C(c1ccccc1)O2 (configuration not stated) | -0.7 | -2.0% | -6.7% | -10.3%[1.53 µM] | 35.3% | 7.08µM*
COc1ccc(C(N)c2csc(Nc3ccc(C(=O)NCCCO)cn3)n2)cc1 (configuration not stated) | -6.8 | . | -2.8% | -9.8% | -25.9% | 28.2µM*
N#C/C(=C/c1ccccc1OC(F)F)c1nc2ccccc2s1 | 2.0 | . | . | . | . | .
O=C(NC1CC2CCCC(C1)N2C(=O)Nc1ccc(Cl)c(C(F)(F)F)c1)C1CC1 (configuration not stated) | -13.3 | -3.4% | -6.7% | -15.5% | 10µM* | -3.6%
COC(=O)c1cn(CC(=O)NCc2ccco2)c2ccccc12 | -0.2 | 21.4% | -7.6% | 1.3% | -12.0% | -1.2%
Cc1ccc(C(C)NC(=S)NCc2ccc(F)cc2)cc1C (configuration not stated) | -2.1 | -8.0% | 4.8% | -1.2% | 8.91µM* | 0.9%
CC(C)CNC(=O)COC(=O)c1ccc(Cl)c(S(N)(=O)=O)c1 | -0.8 | 13.0% | 0.4% | 10.5% | 19.2% | 3.4%

Source: PubChem BioAssay
